Measurements: PubChem BioAssay (NCI)
The panel holds about 83,000 compounds, 20% with a hit somewhere; the sample as a whole holds those more often.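 Cell lines were cultured in 96-well plates, exposed to a single compound concentration, and assessed for percent growth 48 hours later.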 Active and inactive are the calls of the source. How the source made its calls: active means growth percent below 10; inactive means the rest.

What was measured:
Assay in all cases: NCI-60 one-dose screen, 48 h (100 = growth as untreated, 0 = no growth, -100 = all killed)
Conditions in all cases: 10 µM unless noted
HCT-15 colon = system: HCT-15 colon
HT29 colon = system: HT29 colon
SNB-75 CNS = system: SNB-75 CNS
SNB-19 CNS = system: SNB-19 CNS
U251 CNS = system: U251 CNS
PC-3 prostate = system: PC-3 prostate
SK-MEL-5 melanoma = system: SK-MEL-5 melanoma
UACC-62 melanoma = system: UACC-62 melanoma
LOX IMVI melanoma = system: LOX IMVI melanoma
SK-MEL-28 melanoma = system: SK-MEL-28 melanoma

Measured: growth

CCOC(=O)c1c(NCC(=O)Nc2cccc([N+](=O)[O-])c2)sc2c1CCCC2
active: HCT-15 colon -42.4% | HT29 colon -71.5% | SNB-75 CNS -48.6% | SNB-19 CNS -17.3% | U251 CNS -26.5% | PC-3 prostate -34% | SK-MEL-5 melanoma -98.4% | UACC-62 melanoma -90.3% | LOX IMVI melanoma -73% | SK-MEL-28 melanoma -80.2%

Cc1csc(Nc2cccc(Nc3nc(C)cs3)c2)n1
inactive: HCT-15 colon 79.1% | HT29 colon 105% | SNB-75 CNS 97.4% | SNB-19 CNS 82.3% | U251 CNS 83.3% | PC-3 prostate 77.1% | SK-MEL-5 melanoma 44.9% | UACC-62 melanoma 66.9% | LOX IMVI melanoma 74.5% | SK-MEL-28 melanoma 84.3%

Brc1cccc(/C=N/Nc2nc(N/N=C/c3cccc(Br)c3)nc(N3CCOCC3)n2)c1
active: HCT-15 colon -8.94% | HT29 colon 6.61% | LOX IMVI melanoma 5.23%
inactive: SNB-75 CNS 107% | SNB-19 CNS 77.9% | U251 CNS 42.7% | PC-3 prostate 36.5% | SK-MEL-5 melanoma 20.7% | UACC-62 melanoma 56% | SK-MEL-28 melanoma 17.1%

C=CCn1c(SCC(=O)Nc2cccc(C(=O)/C=C/c3ccc(C)cc3)c2)nc2ccccc2c1=O
inactive: HCT-15 colon 62% | HT29 colon 72.7% | SNB-75 CNS 78.4% | SNB-19 CNS 81.7% | U251 CNS 72% | PC-3 prostate 72.5% | SK-MEL-5 melanoma 97.2% | UACC-62 melanoma 76.7% | LOX IMVI melanoma 73.8% | SK-MEL-28 melanoma 95.3%

Cc1cn(-c2cc(NC(=O)c3cncc(C#Cc4cnc5ccc(O[C@@H]6CCOC6)nn45)c3)cc(C(F)(F)F)c2)cn1
active: HCT-15 colon -31.2% | HT29 colon -14% | SNB-75 CNS -63.3% | SNB-19 CNS -7.45% | U251 CNS -96.6% | PC-3 prostate -0.613% | SK-MEL-5 melanoma -98.4% | UACC-62 melanoma -51.7% | LOX IMVI melanoma -75.7% | SK-MEL-28 melanoma -46.9%

CCC(C)[C@H]1OC(=O)[C@H](C(C)C)N(C)C(=O)[C@@H](C(C)C)OC(=O)[C@H](C(C)C)N(C)C(=O)[C@@H](C(C)CC)OC(=O)[C@H](C(C)C)N(C)C1=O (stereo not given in full)
active: HT29 colon 6.93% | SNB-75 CNS -2.11% | SK-MEL-5 melanoma -31.5% | UACC-62 melanoma 6.11% | LOX IMVI melanoma 7.89%
inactive: HCT-15 colon 11.4% | SNB-19 CNS 18.1% | U251 CNS 12.5% | PC-3 prostate 12.1% | SK-MEL-28 melanoma 32.2%

Cc1ccc(/C=C/c2nn3c(-c4ccco4)nnc3s2)cc1
inactive: HCT-15 colon 96.1% | HT29 colon 103% | SNB-75 CNS 108% | SNB-19 CNS 92.6% | U251 CNS 101% | PC-3 prostate 98.4% | SK-MEL-5 melanoma 98.4% | UACC-62 melanoma 90.7% | LOX IMVI melanoma 105% | SK-MEL-28 melanoma 94.1%

C=CCn1c(SCC(=O)c2ccc(OC)cc2)nnc1-c1ccc(OC)cc1
active: SK-MEL-5 melanoma -20%
inactive: HCT-15 colon 98.1% | HT29 colon 108% | SNB-75 CNS 108% | SNB-19 CNS 99.7% | U251 CNS 102% | PC-3 prostate 99.6% | UACC-62 melanoma 95.4% | LOX IMVI melanoma 103% | SK-MEL-28 melanoma 100%

C=C(C)[C@@H]1CC[C@]2(C(=O)ON)CC[C@]3(C)[C@H](CC[C@@H]4[C@@]5(C)C/C(=C/c6ccc(Br)cc6)C(=O)C(C)(C)[C@@H]5CC[C@]43C)[C@@H]12
inactive: HCT-15 colon 57.8% | HT29 colon 71.5% | SNB-75 CNS 104% | SNB-19 CNS 78.2% | U251 CNS 70.8% | PC-3 prostate 45.8% | SK-MEL-5 melanoma 86.1% | UACC-62 melanoma 59.5% | LOX IMVI melanoma 69.7% | SK-MEL-28 melanoma 84.7%

O=C(NCCCNc1cc(-c2cn(-c3ccccc3)nc2-c2cccc(O)c2)ccn1)Nc1cccc(C(F)(F)F)c1
inactive: SNB-75 CNS 45% | SNB-19 CNS 42.8% | U251 CNS 33.5% | PC-3 prostate 27.1% | SK-MEL-5 melanoma 37.8% | UACC-62 melanoma 19.9%
active: HCT-15 colon -25.3% | HT29 colon 9.99% | LOX IMVI melanoma 8.34% | SK-MEL-28 melanoma -12.1%

CC(=O)NC(C)(C)C(=O)N[C@@H](C)C(=O)NC(C)(C)C(=O)N[C@@H](C)C(=O)NC(C)(C)C(=O)N[C@@H](C)C(=O)N[C@@H](CCC(N)=O)C(=O)NC(C)(C)C(=O)N[C@H](C(=O)NC(C)(C)C(=O)NCC(=O)N[C@@H](CC(C)C)C(=O)NC(C)(C)C(=O)N1CCC[C@H]1C(=O)N[C@H](C(=O)NC(C)(C)C(=O)NC(C)(C)C(=O)N[C@@H](CCC(N)=O)C(=O)N[C@@H](CCC(N)=O)C(=O)N[C@H](CO)CC1CCCCC1)C(C)C)C(C)C
inactive: HCT-15 colon 79.2% [5 µM] | HT29 colon 14.1% [5 µM] | SNB-75 CNS 19.7% [5 µM] | SNB-19 CNS 43.8% [5 µM] | U251 CNS 38.5% [5 µM] | PC-3 prostate 29.8% [5 µM] | LOX IMVI melanoma 27.1% [5 µM]
active: SK-MEL-5 melanoma -33.6% [5 µM] | UACC-62 melanoma 2.45% [5 µM] | SK-MEL-28 melanoma -17.1% [5 µM]

O=c1oc2ccc(-c3ccc(F)cc3F)cc2c(=O)n1-c1ccc(F)c(F)c1
inactive: HT29 colon 88.8% | SNB-75 CNS 14.9% | SNB-19 CNS 12.2% | U251 CNS 11.9% | PC-3 prostate 13.3% | LOX IMVI melanoma 17.8% | SK-MEL-28 melanoma 19.9%
active: HCT-15 colon 3.09% | SK-MEL-5 melanoma -77.4% | UACC-62 melanoma -12.8%
